Results filed as inconclusive are left out. A call without a number means that no potency is given here. Values without a mark were called inactive. Calls of active or inactive are those of the source. Calls come from the whole dose curve; as a rule, active = well fitted curve in the direction sought with a large enough effect; inconclusive = small, poorly fitted or top-dose-only effect, or another doubt; inactive = no such curve, though single readings can be large; an effect the other way counts as inactive or inconclusive.
How the values were obtained:
[1] = target: Cellular tumor antigen p53 (Homo sapiens) (UniProt P04637); test: Primary qHTS for small molecule compounds that upregulate eGFP-tagged delta133p53alpha (in N-terminal) cells. (AID 2060322); conditions: NCI-H358 eGFP-delta133p53alpha fluorescence, 24 h; activation: hits give high values; note: nearly all actives have a fitted effect of over 75% in size; note: potency is the fitted concentration of half-maximal effect; for activation: series mostly up to about 56 µM
How it was run: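 NCI-H358 cells pre-induced 24 h with 10 ng/ml doxycycline to express N-terminal eGFP-delta133p53alpha, then dosed 24 h at 37C without doxycycline; fixed, Hoechst-stained, GFP intensity by laser scanning cytometry, normalized to DMSO (0%) and 57.5 uM 5-azacytidine (100%).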

[2] = target: Aldehyde dehydrogenase, mitochondrial (Homo sapiens) (UniProt P05091); test: qHTS for Inhibitors of the Aldehyde Dehydrogenase Family (ALDH2) Primary screen (AID 2061308); note: nearly all actives have a fitted effect of over 55% in size
[3] = target: Retinaldehyde dehydrogenase 3 (Homo sapiens) (UniProt P47895); test: qHTS for Inhibitors of the Aldehyde Dehydrogenase Family (ALDH1A3) Primary screen (AID 2061315)

Chain of Cellular tumor antigen p53 (Homo sapiens) (P04637 whole entry, looked up): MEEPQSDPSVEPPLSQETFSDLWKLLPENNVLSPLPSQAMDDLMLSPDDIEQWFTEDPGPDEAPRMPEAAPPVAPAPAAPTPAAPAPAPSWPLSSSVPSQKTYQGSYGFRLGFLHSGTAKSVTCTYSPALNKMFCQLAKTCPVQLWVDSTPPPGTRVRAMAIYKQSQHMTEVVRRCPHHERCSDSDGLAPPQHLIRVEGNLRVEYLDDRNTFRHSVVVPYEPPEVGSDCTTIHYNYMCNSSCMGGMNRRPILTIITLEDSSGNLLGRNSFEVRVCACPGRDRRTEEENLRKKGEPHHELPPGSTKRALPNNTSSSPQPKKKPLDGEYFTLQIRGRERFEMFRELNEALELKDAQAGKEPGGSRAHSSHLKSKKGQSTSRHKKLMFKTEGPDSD

Row | SMILES | activation [1] | Potency [2] | Potency [3] | Potency [1]
1 | C=C1C(=O)OC2CC(C)=C(C(C)CCCO[C@@H]3O[C@H](CO)[C@@H](O)[C@H](O)[C@H]3O)C(O)C12 (some centres undefined) | -18.3% | inactive | inactive | –
2 | C=C1C(OC2OCC(O)C(O)C2O)CC2C(C)(C)C(O)CCC2(C)C1CC/C(C)=C\CO (centres undefined) | 7.63% | inactive | inactive | –
3 | COC(=O)C1=CO[C@@H](O[C@@H]2O[C@H](CO)[C@@H](O)[C@H](O)[C@H]2O)[C@@H]2[C@@H](CO)[C@@H](O)C(O)[C@H]12 (some centres undefined) | -1.79% | inactive | inactive | –
4 | CC(C)CCNC(=O)[C@H](CC(C)C)NC(=O)[C@H]1O[C@@H]1C(=O)O | -9% | inactive | inactive | –
5 | C=C1C(=O)OC2/C=C(\C)CC/C=C(\C)CC(OC(C)=O)C12 (centres undefined) | – | inactive | inactive | 26.9 µM (active)
6 | O=C(Nc1ccn[nH]1)c1c(F)cccc1F | 12.3% | inactive | inactive | –
7 | CC(C)/C=C1/NC(=O)C(C(C)C)n2c1nc1c(O)cccc1c2=O (centres undefined) | -14.5% | inactive | inactive | –
8 | C/C=C1/[C@H](O[C@@H]2O[C@H](CO)[C@@H](O)[C@H](O)[C@H]2O)OC=C2C(=O)O[C@@H]3C[C@@H](C(C)CO)[C@H](COC(=O)C[C@H]21)[C@H]3C (some centres undefined) | -3.57% | inactive | inactive | –
9 | COc1ccc(C(=O)O[C@H]2CC(C)=CC[C@@]3(C)[C@@H](OC(C)=O)C[C@@](O)(C(C)C)[C@H]23)cc1 | 1.79% | inactive | inactive | –
10 | Cc1cc2c(c(=O)o1)C=C1CC[C@H]([C@H](C)Cn3cnc(=N)c4[nH]cnc43)C[C@@H]1O2 | 14.3% | inactive | inactive | –
11 | C=C1C2(CCC(=O)OC2(C)C)CC(OC(=O)/C(C)=C/C)C2(C)C13OC14C(=O)OC(C)(C(=O)C12C(=O)OC4C)C3OC(C)=O (centres undefined) | -0.763% | inactive | inactive | –
12 | Cc1nc(C#Cc2ccnc(Cl)c2)c(C)n1-c1ccc(OC(F)(F)F)cc1 | -7.16% | inactive | inactive | –
13 | COc1c(N2CC3CCCNC3C2)c(F)cc2c(=O)c(C(=O)O)cn(C3CC3)c12 (centres undefined) | 3.34% | inactive | inactive | –
14 | CCOc1ccc2nc(SCCN3CCOCC3)[nH]c2c1 | -7.64% | inactive | inactive | –
15 | COC(=O)C1=CO[C@@H](O[C@@H]2O[C@H](CO)[C@@H](O)[C@H](O)[C@H]2O)[C@H]2[C@@H]1C=C[C@@]21C=C([C@H](C)O)C(=O)O1 | 13.4% | inactive | inactive | –
16 | O=C(Nc1c(-c2cccs2)nc2ccccn12)c1ccc(Cl)cc1 | -8.59% | inactive | inactive | –
17 | CC(NC(=O)[C@H](Cc1ccccc1)NC(=O)OCc1ccccc1)C(=O)CF (some centres undefined) | -5.67% | inactive | inactive | –
18 | C=C1C(=O)OC2/C=C(\C)CC/C=C(\C=O)C(OC)C(OC(=O)C(C)CC)C12 (centres undefined) | – | inactive | inactive | 16.6 µM (active)

Reference: PubChem BioAssay (NCATS)
